# Test results reported in PubChem BioAssay (NCATS).
# Inconclusive results are not listed. Calls of active or inactive are those of the source. Calls come from the whole dose curve. Peptide text beside a SMILES is read from it.
# Test: qHTS Assay for Lipid Storage Modulators (AID 1519); for activity change, negative = inhibition: % is set by controls: 0 for no effect and ±100 for the full control effect
# Settings: Drosophila S3 cells, BODIPY lipid droplet/cell ratio, laser cytometry; at 57.5 µM (top of the series); cells loaded with oleic acid
# How it was run: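 Cells seeded at 5,000 per well were treated with compounds over a concentration series and loaded with oleic acid (400 uM, as added). Lipid droplet fluorescence (488 nm excitation, 500-530 nm channel) was read by laser-scanning cytometry and normalized to 20 uM Triacsin C.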
row,SMILES,"activity change, negative = inhibition"
1,CC/C=C\C[C@H]1C(=O)CC[C@@H]1CC(=O)O,-2.79% (inactive)
2,CCCC(=O)O[C@]1(C(=O)CO)CCC2[C@@H]3CCC4=CC(=O)CC[C@]4(C)C3C(O)C[C@]21C (some centres not stated),9.93% (inactive)
3,COC(=O)C(Cc1ccccc1)NC(=O)C(N)CC(=O)O (stereo not drawn) (H-Asp-Phe-OMe; configuration not given here),5.29% (inactive)
4,CC[C@@]12CCCN3CCc4c(n(c5ccccc45)[C@](O)(C(=O)OC)C1)C32 (some centres not stated),6.08% (inactive)
5,CC1(C)SC2C(N3C(=O)C(c4ccccc4)NC3(C)C)C(=O)N2C1C(=O)O (configuration not stated),8.56% (inactive)
6,CC1CCC(C(C)C)C(=O)C1 (configuration not stated),1.11% (inactive)
7,CC(=O)N[C@H](CC(C)C)C(=O)O,6.38% (inactive)
8,CC(C)C1CCC(C(=O)NC(Cc2ccccc2)C(=O)O)CC1 (configuration not stated),5.23% (inactive)
9,COc1ccc2cc(C(C)CO)ccc2c1 (configuration not stated),8.58% (inactive)
10,COc1ccc2cc1Oc1ccc(cc1)CC1c3c(cc4c(c3Oc3cc5c(cc3OC)CCN(C)C5C2)OCO4)CCN1C (configuration not stated),10.7% (inactive)
11,CNC1C(OC2C(O[C@@H]3C(O)C(O)[C@@H](N=C(N)N)C(O)C3N=C(N)N)OC(C)[C@@]2(O)CO)OC(CO)C(O)C1O (some centres not stated),8.79% (inactive)
12,CC1C2CCC3C4CC=C5CC(N(C)C)CC[C@@]5(C)C4CC[C@@]32CN1C (some centres not stated),6.04% (inactive)
13,C[C@]12C=CC(=O)C=C1CCC1C2C(O)C[C@]2(C)C1CC[C@]2(O)C(=O)CO (some centres not stated),4.07% (inactive)
14,CCOC(=O)C1=CC(OC(CC)CC)C(NC(C)=O)C(N)C1 (configuration not stated),11.6% (inactive)
15,COc1c(O)cc(O)cc1O,-1.6% (inactive)
16,CN(C)CCc1c[nH]c2ccc(CC3COC(=O)N3)cc12 (configuration not stated),10.6% (inactive)
17,Nc1ncnc2c1nc(Br)n2[C@H]1O[C@H]2COP(=O)(O)O[C@H]2[C@@H]1O,-1.26% (inactive)
18,NCC1CCC(N)C(O[C@@H]2C(O)[C@H](O[C@H]3OC(CO)C(O)C(N)C3O)[C@@H](N)C[C@H]2N)O1 (some centres not stated),9.66% (inactive)
19,OCC1O[C@H](OC2C(CO)O[C@@](O)(CO)C2O)C(O)C(O)C1O (some centres not stated),5.94% (inactive)
20,CC1(C)OC2CO[C@]3(COS(N)(=O)=O)OC(C)(C)OC3C2O1 (some centres not stated),-0.118% (inactive)
21,Cc1cc(O)c(C=O)c2c1C(=O)Oc1c(C)c(O)c3c(c1O2)C(O)OC3=O (configuration not stated),13.7% (inactive)
22,CC(=O)OC1CCC2C3CCc4cc(O)ccc4C3CCC12C (configuration not stated),-1.06% (inactive)
23,CN(C)CCCOC1C(C(O)CO)OC2OC(C)(C)O[C@@H]21 (some centres not stated),4.25% (inactive)

# Same assay, conditions: Drosophila S3 cells, BODIPY lipid droplet/cell ratio, laser cytometry; measured here: cell count channel max response; cells loaded with oleic acid
row,SMILES,max response
1,CC1=C(CCC(=O)O)c2cc3nc(cc4[nH]c(cc5[nH]c(cc1n2)c(C)c5C(C)O)c(C)c4C(C)O)C(C)=C3CCC(=O)O (configuration not stated),12.6%
2,C/C(=C\CNc1ncnc2nc[nH]c12)CO,4.12%
3,CCC(C)C(=O)OC1CCC=C2C=CC(C)C(CCC3CC(O)CC(=O)O3)[C@@H]21 (some centres not stated),8.24%
4,C[C@]1(c2ccccc2)OC(C(=O)O)=CC1=O,-4.61%
5,Cc1cc(O)c(C=O)c2c1C(=O)Oc1c(COC(=O)/C=C/C(=O)O)c(O)c(C(=O)O)c(C)c1O2,6.76%
6,OCC1OC([S-])[C@H](O)C(O)C1O.[Au+] (some centres not stated),5.52%
7,COC(=O)N/N=C/C1=C[N+](=O)c2ccccc2[N+]1=O,5.74%
8,CN1CC(=O)N=C1N,5.89%
9,CNC1CC(N)[C@H](O)[C@@H](O[C@@H]2OC(CO)C3OC4(OC(C(N)CO)C(O)C(O)C4O)O[C@@H]3[C@H]2O)C1O (some centres not stated),3.52%
10,COC1C=CO[C@@]2(C)Oc3c(C)c(O)c4c(O)c(c(C=NN5CCN(C)CC5)c(O)c4c3C2=O)NC(=O)/C(C)=C\C=CC(C)C(O)[C@@H](C)C(O)C(C)[C@H](OC(C)=O)C1C (some centres not stated),7.61%
11,CC(=O)N[C@@H]1C(O)OC(CO)C(O)C1O (some centres not stated),4.28%
12,CCC(CCC(C)C1CCC2C3CC=C4CC(O)CC[C@@]4(C)C3CC[C@@]12C)C(C)C (some centres not stated),9.21%
13,O=C1OC(CO)C(O)C(O)C1O (configuration not stated),17.3%
14,COc1ccc(CC(N)C(=O)NC2C(CO)OC(n3cnc4c(N(C)C)ncnc43)C2O)cc1 (configuration not stated),18.9%
15,CC/C=C\C[C@H]1C(=O)CC[C@@H]1CC(=O)O,-8.93%
16,CCCC(=O)O[C@]1(C(=O)CO)CCC2[C@@H]3CCC4=CC(=O)CC[C@]4(C)C3C(O)C[C@]21C (some centres not stated),7.86%
17,COC(=O)C(Cc1ccccc1)NC(=O)C(N)CC(=O)O (stereo not drawn) (H-Asp-Phe-OMe; configuration not given here),-5.71%
18,CC[C@@]12CCCN3CCc4c(n(c5ccccc45)[C@](O)(C(=O)OC)C1)C32 (some centres not stated),25.6%
19,CC1(C)SC2C(N3C(=O)C(c4ccccc4)NC3(C)C)C(=O)N2C1C(=O)O (configuration not stated),12.6%
20,CC1CCC(C(C)C)C(=O)C1 (configuration not stated),11.5%

row,SMILES,max response
1,CC(=O)N[C@H](CC(C)C)C(=O)O,8.9%
2,CC(C)C1CCC(C(=O)NC(Cc2ccccc2)C(=O)O)CC1 (configuration not stated),2.86%
3,COc1ccc2cc(C(C)CO)ccc2c1 (configuration not stated),13.8%
4,COc1ccc2cc1Oc1ccc(cc1)CC1c3c(cc4c(c3Oc3cc5c(cc3OC)CCN(C)C5C2)OCO4)CCN1C (configuration not stated),5.9%
5,CNC1C(OC2C(O[C@@H]3C(O)C(O)[C@@H](N=C(N)N)C(O)C3N=C(N)N)OC(C)[C@@]2(O)CO)OC(CO)C(O)C1O (some centres not stated),13.3%
6,CC1C2CCC3C4CC=C5CC(N(C)C)CC[C@@]5(C)C4CC[C@@]32CN1C (some centres not stated),14%
7,C[C@]12C=CC(=O)C=C1CCC1C2C(O)C[C@]2(C)C1CC[C@]2(O)C(=O)CO (some centres not stated),19.1%
8,COc1ccc2c(c1)N(C[C@@H](C)CN(C)C)c1ccccc1S2,-9.35%
9,CCOC(=O)C1=CC(OC(CC)CC)C(NC(C)=O)C(N)C1 (configuration not stated),14.9%
10,COc1c(O)cc(O)cc1O,3.65%
11,CN(C)CCc1c[nH]c2ccc(CC3COC(=O)N3)cc12 (configuration not stated),-1.36%
12,Nc1ncnc2c1nc(Br)n2[C@H]1O[C@H]2COP(=O)(O)O[C@H]2[C@@H]1O,2.68%
13,NCC1CCC(N)C(O[C@@H]2C(O)[C@H](O[C@H]3OC(CO)C(O)C(N)C3O)[C@@H](N)C[C@H]2N)O1 (some centres not stated),28.1%
14,OCC1O[C@H](OC2C(CO)O[C@@](O)(CO)C2O)C(O)C(O)C1O (some centres not stated),14.3%
15,CC1(C)OC2CO[C@]3(COS(N)(=O)=O)OC(C)(C)OC3C2O1 (some centres not stated),7.1%
16,Cc1cc(O)c(C=O)c2c1C(=O)Oc1c(C)c(O)c3c(c1O2)C(O)OC3=O (configuration not stated),7.17%
17,CC(=O)OC1CCC2C3CCc4cc(O)ccc4C3CCC12C (configuration not stated),7.54%
18,CN(C)CCCOC1C(C(O)CO)OC2OC(C)(C)O[C@@H]21 (some centres not stated),11.4%
19,COc1cc(C2c3cc4c(cc3C(O[C@@H]3OC5COC(c6cccs6)OC5C(O)C3O)C3COC(=O)C23)OCO4)cc(OC)c1O (some centres not stated),22.3%
